In PMC5540273 (PLoS ONE, 2017):

What was measured:
Conditions in all cases: concentration: 1 μM, replicates: in singlicate; n = 1
[1] = test system: T1, RSK1(Kin.Dom.1-N-terminal)
T1 construct: gene RPS6KA1

[2] = test system: T2, RSK1(Kin.Dom.2-C-terminal)
T2 construct: gene RPS6KA1

[3] = test system: T3, RSK2(Kin.Dom.1-N-terminal)
T3 construct: gene RPS6KA3

[4] = test system: T4, RSK2(Kin.Dom.2-C-terminal)
T4 construct: gene RPS6KA3

[5] = test system: T5, RSK3(Kin.Dom.1-N-terminal)
T5 construct: gene RPS6KA2

[6] = test system: T6, RSK3(Kin.Dom.2-C-terminal)
T6 construct: gene RPS6KA2

[7] = test system: T7, RSK4(Kin.Dom.1-N-terminal)
T7 construct: gene RPS6KA6

[8] = test system: T8, RSK4(Kin.Dom.2-C-terminal)
T8 construct: gene RPS6KA6

S6K1 = test system: S6K1
SBK1 = test system: SBK1
SGK2 = test system: SGK2
SGK3 = test system: SGK3
SGK = test system: SGK
SIK2 = test system: SIK2
SIK = test system: SIK
SLK = test system: SLK
SNARK = test system: T9, SNARK
T9 construct: gene NUAK2

SNRK = test system: SNRK
SRC = test system: SRC
SRMS = test system: SRMS
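Also: KINOMEscan kinase panel screen.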

Row | Structure (SMILES) | %Inh [1] | %Inh [2] | %Inh [3] | %Inh [4] | %Inh [5] | %Inh [6] | %Inh [7] | %Inh [8] | %Inh (S6K1) | %Inh (SBK1) | %Inh (SGK2) | %Inh (SGK3) | %Inh (SGK) | %Inh (SIK2) | %Inh (SIK) | %Inh (SLK) | %Inh (SNARK) | %Inh (SNRK) | %Inh (SRC) | %Inh (SRMS)
1 | Cc1ccc(Oc2ccc(Nc3ncnc4cc[nH]c34)cc2C)cn1 | 5% | 8% | 0% | 0% | 16% | 16% | 9% | 6% | 7% | 44% | 5% | 5% | 12% | 0% | 21% | 10% | 6% | 32% | 16% | 22%
2 | COc1cc2ncn(-c3cc(OCc4ccc(S(C)(=O)=O)cc4)c(C(N)=O)s3)c2cc1OC [GW869979] | 1% | 0% | 26% | 0% | 0% | 7% | 27% | 6% | 19% | 37% | 24% | 5% | 40% | 0% | 0% | 29% | 15% | 2% | 11% | 14%
3 | CCS(=O)c1ccc(-c2coc3ccc(-c4nnc(C)o4)cc23)cc1 (centres unmarked) | 0% | 18% | 5% | 0% | 3% | 11% | 18% | 6% | 8% | 0% | 13% | 23% | 7% | 5% | 13% | 0% | 30% | 0% | 0% | 0%
4 | COc1ccc(-c2coc3ccc(-c4nnc(SCc5cccc(C#N)c5)o4)cc23)cc1 | 16% | 24% | 9% | 0% | 16% | 18% | 26% | 24% | 2% | 0% | 0% | 21% | 0% | 0% | 17% | 18% | 30% | 18% | 3% | 0%
5 | Cc1cccc(-c2nc(Nc3ccc4c(cnn4C)c3)c3ccccc3n2)n1 [GW876731] | 32% | 0% | 26% | 0% | 24% | 0% | 8% | 0% | 0% | 10% | 37% | 3% | 0% | 0% | 0% | 2% | 21% | 0% | 11% | 0%
6 | COc1ccc(-c2cc3c(C)nc(N)nc3n([C@H]3CC[C@H](OCCO)CC3)c2=O)cn1 | 0% | 9% | 0% | 0% | 16% | 12% | 0% | 23% | 0% | 0% | 0% | 17% | 0% | 5% | 18% | 0% | 0% | 0% | 8% | 1%
7 | Cc1nc(N(C)[C@H]2CN(C(=O)CC#N)CC[C@H]2C)c2cc[nH]c2n1 | 12% | 0% | 0% | 0% | 12% | 12% | 4% | 4% | 0% | 0% | 7% | 0% | 25% | 0% | 6% | 1% | 1% | 0% | 11% | 2%
8 | COc1cc2nccc(Nc3ccc(OCc4ccc(NC(C)=O)cc4)cc3)c2cc1OC.Cl [GW440135] | 0% | 0% | 19% | 0% | 4% | 0% | 2% | 0% | 9% | 5% | 0% | 0% | 2% | 4% | 0% | 3% | 0% | 0% | 14% | 20%
9 | CCCC(=O)Nc1n[nH]c2ncc(-c3cccc4ccccc34)cc12 [SB-642057] | 26% | 24% | 14% | 0% | 0% | 0% | 0% | 15% | 16% | 7% | 0% | 26% | 0% | 0% | 0% | 14% | 0% | 0% | 0% | 4%
10 | CCS(=O)(=O)c1ccc(OC)c(Nc2ncc(-c3ccc(F)cc3)o2)c1.Cl [GW591947] | 11% | 0% | 0% | 22% | 0% | 2% | 0% | 3% | 0% | 0% | 2% | 0% | 0% | 0% | 2% | 6% | 0% | 0% | 0% | 0%
11 | Cl.NS(=O)(=O)c1cccc(Nc2cc(-c3ccc(F)cc3)n[nH]2)c1 [GW824645] | 0% | 0% | 35% | 0% | 0% | 0% | 15% | 0% | 0% | 0% | 100% | 0% | 22% | 3% | 0% | 0% | 0% | 0% | 1% | 31%
12 | O=C(NCc1cccs1)c1cc(C(=O)c2c(Cl)cccc2Cl)c[nH]1 [GW823670] | 16% | 13% | 2% | 0% | 0% | 18% | 0% | 0% | 7% | 0% | 0% | 0% | 0% | 4% | 4% | 9% | 0% | 0% | 0% | 15%
13 | CN(C)c1cc(-c2ccc3c(N)n[nH]c3c2)nc(N)n1 [GSK2219329] | 11% | 0% | 0% | 0% | 0% | 4% | 0% | 14% | 2% | 7% | 0% | 3% | 5% | 0% | 0% | 13% | 0% | 0% | 12% | 0%
14 | CCCNC(=O)Nc1ccc(Oc2ncnc3ccn(C)c23)cc1 | 14% | 13% | 27% | 0% | 0% | 5% | 25% | 0% | 0% | 20% | 13% | 0% | 1% | 0% | 23% | 0% | 0% | 0% | 0% | 0%
15 | Cc1nnc(-c2ccc3ncn(-c4ccc(S(C)=O)cc4)c3c2)o1 (centres unmarked) | 19% | 21% | 4% | 0% | 0% | 18% | 0% | 32% | 0% | 0% | 0% | 0% | 0% | 13% | 20% | 14% | 0% | 0% | 5% | 0%
16 | Cc1nnc(-c2ccc(C)c(-c3ccc(C(=O)O)cc3)c2)o1 [GW608005] | 2% | 2% | 0% | 2% | 3% | 0% | 0% | 2% | 10% | 4% | 0% | 0% | 0% | 0% | 0% | 0% | 5% | 0% | 0% | 0%

Row | Structure (SMILES) | %Inh [1] | %Inh [2] | %Inh [3] | %Inh [4] | %Inh [5] | %Inh [6] | %Inh [7] | %Inh [8] | %Inh (S6K1) | %Inh (SBK1) | %Inh (SGK2) | %Inh (SGK3) | %Inh (SGK) | %Inh (SIK2) | %Inh (SIK) | %Inh (SLK) | %Inh (SNARK) | %Inh (SNRK) | %Inh (SRC) | %Inh (SRMS)
17 | CC(C)(C)c1ccc(C(=O)Nc2cn3cc(-c4ccccc4)ccc3n2)cc1 | 0% | 0% | 3% | 0% | 24% | 100% | 0% | 0% | 0% | 0% | 0% | 0% | 0% | 66% | 0% | 9% | 0% | 0% | 0% | 0%
18 | CCc1nc(-c2cccc(C)c2)c(-c2ccncc2)s1 | 0% | 91.2% | 0% | 0% | 11% | 10% | 0% | 94.6% | 0% | 0% | 0% | 0% | 0% | 4% | 2% | 26% | 0% | 9% | 0% | 0%
19 | CN1C(=O)C(Nc2cc(Cl)c(O)c(Cl)c2)=C(c2ccc(Cl)cc2)C1=O [SB-404321] | 0% | 0% | 5% | 0% | 0% | 9% | 0% | 0% | 17% | 0% | 0% | 0% | 0% | 0% | 0% | 0% | 0% | 0% | 0% | 0%
20 | Cl.c1ccc(Cn2cnc3cc(Nc4ncnc5ccccc45)ccc32)cc1 [GW272142] | 0% | 0% | 0% | 0% | 0% | 6% | 0% | 5% | 0% | 1% | 0% | 0% | 0% | 0% | 0% | 20% | 0% | 0% | 0% | 0%
21 | Nc1ncnc2c1ncn2-c1cccc(F)c1 [SKF-97560] | 31% | 0% | 23% | 0% | 9% | 0% | 21% | 0% | 36% | 25% | 38% | 0% | 37% | 0% | 1% | 18% | 13% | 20% | 22% | 14%
22 | Nc1n[nH]c2nnc(-c3ccccc3)c(-c3ccccc3)c12 [GW554060] | 0% | 1% | 4% | 29% | 4% | 0% | 10% | 8% | 0% | 13% | 0% | 1% | 24% | 0% | 0% | 24% | 0% | 0% | 0% | 0%
23 | CCC(=O)c1c(-c2ccccc2)c2cc(Cl)ccc2c(=O)n1Cc1cc(S(C)(=O)=O)n(CCC(C)(C)O)n1 | 0% | 0% | 9% | 0% | 11% | 5% | 39% | 23% | 0% | 0% | 4% | 0% | 4% | 7% | 11% | 21% | 1% | 27% | 0% | 0%
24 | Nc1ncnc2c1ncn2-c1cccc2ccccc12 [SKF-97184] | 16% | 16% | 38% | 0% | 0% | 36% | 11% | 0% | 15% | 28% | 21% | 4% | 35% | 0% | 0% | 0% | 0% | 2% | 8% | 17%
25 | OCCCNc1nccc(-c2c(-c3cccc(C(F)(F)F)c3)nn3cc(C(F)(F)F)ccc23)n1 [GW630813] | 0% | 32% | 0% | 5% | 0% | 0% | 0% | 89% | 1% | 0% | 0% | 6% | 0% | 0% | 0% | 4% | 0% | 0% | 0% | 0%
26 | CCC(=O)c1c(-c2ccccc2)c2cc(Cl)ccc2c(=O)n1Cc1cc(S(C)(=O)=O)n(CC(N)=O)n1 | 0% | 0% | 0% | 0% | 1% | 6% | 0% | 5% | 0% | 0% | 0% | 0% | 0% | 2% | 0% | 0% | 0% | 0% | 0% | 0%
27 | O=C(Nc1n[nH]c2nc(-c3ccccc3)c(Cl)cc12)C1CC1 [SB-734909] | 26% | 0% | 29% | 0% | 0% | 7% | 42% | 1% | 44% | 0% | 5% | 12% | 9% | 27% | 0% | 15% | 0% | 33% | 0% | 0%
28 | COc1cc2nccc(Nc3cccc(Oc4ccccc4)c3)c2cc1OC.Cl [GW284543] | 0% | 0% | 0% | 0% | 10% | 0% | 0% | 0% | 0% | 16% | 0% | 0% | 37% | 0% | 0% | 21% | 0% | 0% | 7% | 55%
29 | CN1C(=O)C(Nc2ccccc2)=C(c2ccccc2)C1=O [SB-300079] | 8% | 0% | 37% | 0% | 0% | 0% | 10% | 12% | 0% | 0% | 0% | 11% | 7% | 7% | 3% | 0% | 12% | 0% | 0% | 21%
30 | O=C(NCCNc1ccnc(Nc2ccc(F)cc2)n1)Nc1ccc2c(c1)OCO2 [GSK1379882] | 15% | 22% | 14% | 30% | 0% | 0% | 0% | 12% | 0% | 6% | 13% | 7% | 12% | 0% | 0% | 0% | 1% | 0% | 0% | 0%
31 | CCc1ccc(-c2ccc3c(c2)-c2nn(C)cc2S(=O)(=O)N3C)cc1 | 2% | 41% | 15% | 63% | 10% | 32% | 0% | 21% | 22% | 0% | 0% | 0% | 0% | 0% | 0% | 12% | 0% | 0% | 0% | 46%
